Reference: PubChem BioAssay (NCATS)
Records with an inconclusive call do not appear. Unmarked numbers belong to inactive results. Calls of active or inactive are those of the source. Calls come from the whole dose curve; as a rule, active = well fitted cell-killing curve with a large enough effect; inconclusive = small, poorly fitted or top-dose-only effect; inactive = flat fitted curve, though single readings scatter. Starred links: 1 amine or outer side, 2 acyl side, 3 side chain; linkers in the order of their positions; H or OH if unused. Positions of bridges follow the written chain, without caps; N, C: chain ends. Non-standard residues stand in square brackets, D forms with d. Residues, ends and D or L forms follow the SMILES beside them. ξ: configuration not given here. *: point of attachment. X3 = C[C@@H](Oc1ccc([C@H](N[*:1])C(=O)[*:2])cc1)[C@]1(/C=C\C(=O)[*:3])CO1; d(aIle) = CC[C@H](C)[C@@H](N)C(=O)O; X2 = CC(C)[C@@H](O)C(C)C(=O)*; ξNMeF = CNC(Cc1ccccc1)C(=O)O; ξT = CC(O)C(N)C(=O)O; ξS = NC(CO)C(=O)O

Assay: J3T Cancer Cell Toxicity qHTS against the NCATS CANVASS Library (AID 1347371);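 for activity change, negative = cytotoxicity: J3T is a canine glioma cancer cell line seeded at 500 cells per well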
Details: J3T dog glioma viability, ATP luminescence, 72 h; series mostly up to 46.1 µM; activity change, negative = cytotoxicity: at the top concentration
Excerpt: Natural products and their derivatives continue to be wellsprings of nascent therapeutic potential. However, many laboratories have limited resources for biological evaluation, leaving their previously isolated or synthesized compounds largely or completely untested. To address this issue, the Canvass library of natural products was assembled (https://tripod.nih.gov/canvass), in collaboration with academic and industry researchers, for quantitative high-throughput screening (qHTS) across a diverse set of cell-based and biochemical assays. The pure (>85% purity by liquid chromatography/mass spectrometry [LC/MS]) Canvass library of 346 natural products were submitted by 45 academic laboratories and companies around the world. We collected pure natural products to circumvent deconvolution and structure elucidation due to time and resource limitations. The library was formatted into 1536-well plates and evaluated in 50 qHTS (in an 11-pnt concentration series) bioassays with broad scope of disease-relevant mechanisms. The resulting data set from 50 different assays was then systematically analyzed to identify overall trends and specific natural products with interesting biological activities. Reported herein are the results of each individual qHTS and their corresponding assay protocol. This assay uses ATP (luminescence) content to measure the cytotoxiciy of compounds on J3T dog glioma cancer cell line. National Center for Advancing Translational Sciences (NCATS), Rockville, MD National Institute of Health (NIH), Bethesda, Maryland
Cancer Cell Toxicity qHTS protocol: for cell lines G06, J3T, and SDT. 1. In a 1536 well, tissue culture treated white solid bottom plates (Corning 7494), 5 uL of J3T cell solution (final concentration of 500 cells / well) was dispensed using the Multidrop Combi dispenser (Thermo Fisher Scientific) into columns 2, 3, 5-48. 2. Control and Compounds were pin transferred (~23nL volume) to the assay plates via Wako Pin-tool (Wako Automation, Richmond VA) equipped with a 1536 pin head. The compounds were transferred to columns 5-48 resulting in a final concentration ranging from 0.17nM to 103uM. Dose response titration of Bortezomib was pin transferred into column 2 (1mM; 1:2 dilution; 16 points) resulting to a final concentration range of 0.1nM - 4.6uM. 3. The assay plates were further incubated in the at 37C, 5% CO2, 95% Rh for 72 hr. 4. After incubation, 3 uL of CellTiterGlo reagent (Promega) was added to the assay plates (column 1-48, rows 1-32) and centrifuged for 15 sec at 1000 rpm to remove bubbles. 5. Luminescence signal was acquired via the ViewLux plate reader (PerkinElmer) using a clear emission filter, 2 sec exposure, and 1x binning settings.
% is set by controls: 0 for no effect and ±100 for the full control effect; potency is the fitted concentration of half-maximal effect.

Row | Structure (SMILES) | Potency | activity change, negative = cytotoxicity | outcome
1 | COC1C(O)C(C)OC(OC2C(Oc3cccc4c(O)c5c(=O)oc6ccc(C)c7c(=O)oc(c34)c5c67)OC(C)C(O)C2O)C1O (centres undefined) | 23.5 µM (active) | – | –
2 | C[C@]12CC(O)C3[C@@H](CC[C@@H]4C[C@@H](O)CC[C@]34CO)[C@@]1(O)CC[C@@H]2C1=CC(=O)OC1 (some centres undefined) | 10.5 µM (active) | – | –
3 | COC1=C(C2=C(OC)C(=O)c3cc4c(c(O)c3C2=O)C(=O)O[C@H](C)C4)C(=O)c2c(cc3c(c2O)C(=O)O[C@H](C)C3)C1=O | – | -2.37% [at 15.4 µM] | –
4 | CC[C@H](C)[C@H]1NC(=O)[C@@H](NC(=O)C(C)[C@H](O)C(C)C)[C@@H](C)OC(=O)C2COC(=O)CNC(=O)/C=C\[C@]3(CO3)[C@@H](C)Oc3ccc(cc3)[C@H](NC1=O)C(=O)N(C)C(Cc1ccccc1)C(=O)NC(C(C)O)C(=O)N2 (some centres undefined) (X2-T[d(aIle)][X3][ξNMeF][ξT][ξS]; ester 1-C; linker 3-6 via G) | – | -10% [at 27.5 µM] | –
5 | O[C@H]1C=C[C@@]23CCN(Cc4cc5c(cc42)OCO5)[C@@H]3C1 | – | – | inactive
6 | CO[C@@H](/C=C/CC/C=C/C(=O)O)[C@@H](O)[C@H](C)/C=C(\C)[C@H](O)[C@H](C)C(=O)CCCC1CC(=O)NC(=O)C1 | – | 2.33% | –
7 | C=C[C@H]1CN2CCc3c([nH]c4cccc(OC)c34)[C@@H]2C[C@@H]1/C(=C\OC)C(=O)OC | – | -6.48% | –
8 | C=C[C@]12C=CCN3CC[C@@]4(c5ccccc5NC(=O)[C@@H]4C1)[C@@H]32 | – | – | inactive
9 | C[C@]12CCC3[C@@H](CC[C@@H]4C[C@@H](O)CC[C@]34CO)[C@@]1(O)CC[C@@H]2C1=CC(=O)OC1 (some centres undefined) | 2.96 µM (active) | – | –
10 | C[C@]12CC(O)C3[C@@H](CCC4C[C@@H](O)CC[C@@]43CO)[C@@]1(O)CC[C@@H]2C1=CC(=O)OC1 (some centres undefined) | 14.8 µM (active) | – | –
11 | CO[C@H]1C[C@H](O[C@H]2[C@@H](O)C[C@H](O[C@H]3CC[C@]4(C=O)[C@H]5CC[C@]6(C)C(C7=CC(=O)OC7)CC[C@]6(O)[C@@H]5CC[C@]4(O)C3)O[C@@H]2C)O[C@H](C)[C@H]1O[C@H]1C[C@@H](OC)[C@@H](O[C@@H]2O[C@H](CO)[C@@H](O)[C@H](O)[C@H]2O)[C@@H](C)O1 (some centres undefined) | 0.332 µM (active) | – | –
12 | CC(C)CC1C(=O)O[C@H](C(C)C)C(=O)N(C)C(CC(C)C)C(=O)O[C@@H](C(C)C)C(=O)N(C)C(CC(C)C)C(=O)O[C@H](C(C)C)C(=O)N(C)C(CC(C)C)C(=O)O[C@@H](C(C)C)C(=O)N1C (some centres undefined) | – | -23.6% | –
13 | CC[C@]12C=CCN3CC[C@]4(C(=C(C(=O)OC)C1)Nc1ccccc14)[C@@H]32 | – | -7.52% | –
14 | C[N+](C)(C)CCc1c[nH]c2ccccc12 | – | -13.5% | –
15 | CO[C@H]1[C@H](O[C@H]2CC[C@]3(C=O)[C@H]4CC[C@]5(C)[C@@H](C6=CC(=O)OC6)CC[C@]5(O)[C@@H]4CC[C@]3(O)C2)O[C@H](C)[C@H](O)[C@@H]1OC | 0.372 µM (active) | – | –
16 | C=C(C)[C@H]1C(=O)c2c3c(cc4c5c(n1c24)[C@@]1(C)[C@@H](CC[C@H]2[C@](C)(/C=C/C=C(\C)C(=O)O)[C@@H](O)CC[C@@]21C)C5)C1=CC(C)(C)OC(C)(C)[C@H]1[C@@H]3O | – | -12.2% | –
17 | CCCCC1CC[C@H]2CCCC(CCC)N12 (some centres undefined) | – | -18.8% | –

Row | Structure (SMILES) | Potency | activity change, negative = cytotoxicity | outcome
18 | CCC(=O)N[C@@H](C[C@H](C)C(Cl)(Cl)Cl)C(=O)N1C(=O)C=C(OC)[C@@H]1C[C@H](C)C(Cl)Cl | – | 1.64% | –
19 | CC[C@H]1CN2CCc3c([nH]c4cccc(OC)c34)[C@@H]2C[C@@H]1/C(=C\OC)C(=O)OC | – | -12.8% | –
20 | CCCC[C@@H](C)/C=C1/CN2CCC[C@H]2[C@@](C)(O)[C@@H]1O | – | -1.14% | –
21 | C/C=C(\C)C(=O)O[C@@H]1[C@@H](O)[C@@H]2O[C@H]3[C@H](O[C@@H](CCCCC)CCCCCCC(=O)CCC(=O)OC[C@@H](O2)[C@H]1OC(=O)/C=C/c1ccccc1)O[C@H](C)[C@H](OC(C)=O)[C@@H]3O | – | -11.1% | –
22 | C/C=C1/CN2CC[C@]34C(=C(C(=O)OC)[C@H]1C[C@H]23)Nc1ccccc14 | – | -18.5% | –
23 | CC[C@@H]1CN2CCC3(Nc4cccc(OC)c4C3=O)[C@@H]2C[C@@H]1/C(=C\OC)C(=O)OC (some centres undefined) | – | 0.44% | –
24 | CCCC[C@@H]1CC[C@H]2CCCC(CCCO)N12 (some centres undefined) | – | – | inactive
25 | C1=C2CCCN[C@H]2C2CC1[C@H]1CCCCN1C2 (some centres undefined) | – | -9.4% | –
26 | C/C=C1/CN2C3CC1C1=CCC(=O)N4c5ccccc5[C@@]3(C[C@@H]2C2=C[C@H]3C5CC6N(CC[C@@]67c6ccccc6N(C2=O)[C@@H]37)C/C5=C/C)[C@H]14 (some centres undefined) | 23.5 µM (active) | – | –
27 | C/C(=C\[C@H](C)C(=O)C[C@H](O)CC1CC(=O)NC(=O)C1)[C@@H]1OC(=O)/C=C/CC/C=C/C=C/[C@@H]1C | 0.264 µM (active) | – | –
28 | C/C=C/[C@@H]1[C@H]2C[C@@H](C)CC[C@@H]2C(C)=C[C@H]1C(=O)c1c(O)c(-c2ccc(O)cc2)c[nH]c1=O | – | – | inactive
29 | C=CC(C)(C)[C@@]12C[C@H]3C(=O)N/C(=C/c4cnc[nH]4)C(=O)N3[C@@H]1Nc1ccccc12 | – | 6.22% | –
30 | C=CC(C)(C)[C@@]12C[C@H]3C(=O)N/C(=C\c4cnc[nH]4)C(=O)N3[C@@H]1Nc1ccccc12 | – | 0.621% | –
31 | CO[C@@]12c3c(C)cc(O)c4c(=O)occ(c34)C(=O)[C@@H]1[C@]13COC(=O)c4c(O)cc(C)c(c41)C(=O)[C@H]2[C@@H]3OC(C)=O | – | – | inactive
32 | c1ccc2nc3c(cc2c1)[nH]c1ccccc13 | – | -11.6% | –
33 | C/C=C1/CN2CC[C@@]34c5ccccc5N(C)[C@@H]3[C@@H]2C[C@@H]1[C@H]4C(=O)OC | – | -6.14% | –
34 | CO[C@H]([C@@H](C)[C@H]1O[C@]1(C)C[C@H](C)/C=C/C=C(\C)[C@H]1O[C@@H](CC(=O)O)CC[C@@H]1C)[C@@H](C)O | 0.0209 µM (active) | – | –
